HIF act – HIF pathway transcriptional activation | U2OS HRE-luciferase reporter, luminescence; normalized: DMSO 0%, desferrioxamine 100% | activation, % at 7.5 µM (by protocol) | hit rate 0.32% among 300,000;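 active means mean activation of at least 10% of the iron chelator positive control signal, with at least half of replicates also reaching 10%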
Yeast superoxide – caloric restriction mimetics inhibiting age-related superoxide in yeast. S. cerevisiae aged cells, superoxide DHE fluorescence; hits give low values. superoxide response (% of plate mean), % at 10 µM. hit rate 0.18% among 330,000. AID 2690;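 active means superoxide response under a set limit, about three screen SD below normal, cut at about 65% in these data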;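 further: yeast aged for seven days with compound at 30 °C before DHE staining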
AHR act – human AHR activation | hit rate 2.5% among 320,000 | activation, % at 5 µM | AID 2796 | AHR-responsive luciferase reporter cells, luminescence; in the data active means activation above about 47%
HGIII-sPLA2 inh – Blocks human group III sPLA2 activity; Q9NZ20; QFRET BODIPY PC-A2 liposome hydrolysis, fluorescence; inhibition, % at 12.2 µM; hit rate 0.56% among 370,000;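 active means inhibition above mean plus 3 SD of compounds lying within the high and low control bounds, cut at about 19% in these data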
PLC-beta3 inh – PLC-beta3 (human) inhibition, primary screen | Q01970 | Purified PLC-beta3, fluorogenic substrate, fluorescence | inhibition, % at 12.2 µM | hit rate 0.18% among 370,000 | AID 720704
PLC-gamma1 inh – inhibitors of human phospholipase C gamma1 | AID 720700 | inhibition, % at 12.2 µM | hit rate 0.84% among 370,000 | P19174 | purified PLC-gamma1, fluorogenic substrate, fluorescence; in the data active means inhibition above about 9.5%
PLCg1 ctr – inhibits human PLC-gamma1 in PLC-beta3 counter-screen; hit rate 3.1% among 3,300; inhibition, % at 12.3 µM; shares compounds with PLC-gamma1 inh; purified PLC-gamma1, fluorogenic substrate, fluorescence; in the data active means inhibition above about 9.5%
PLCb3 confirm – human PLC-beta3 inhibition, confirmation | hit rate 1% among 3,300 | inhibition, % at 12.3 µM | shares compounds with PLC-gamma1 inh | AID 743261 | purified PLC-beta3, fluorogenic substrate fluorescence
Hits are given with their value; - = inactive; . = no result shown. Only some compounds are listed: those with a hit (about 3.9% of all), similar ones and a draw of the others. Unless noted, no stated cut-off is given here; in the data, active means inhibition above about 11%; inactive means the rest.

SMILES	HIF act	Yeast superoxide	AHR act	HGIII-sPLA2 inh	PLC-beta3 inh	PLC-gamma1 inh	PLCg1 ctr	PLCb3 confirm
O=C(c1cc(COc2ccc(-n3cncn3)cc2)on1)N1CCCC1	-	-	-	-	-	14	-	-
CC(C)(C)N1C(=O)[C@H]2[C@@H](c3ccc(Br)cc3)N3C(=O)N(c4cccc(Cl)c4)C(=O)[C@@]3(Cc3ccccc3)[C@H]2C1=O	-	-	-	-	-	10	-	-
O=C1N=C2SCCN2/C1=C\c1ccccc1Cl	-	-	-	-	-	11	-	-
O=C(NC1CC1)c1sc2cc(Cl)ccc2c1Cl	-	-	-	-	-	-	.	.
Cc1cccc(NCC(=O)N/N=C/c2cccc(Br)c2)c1	-	-	-	-	-	-	.	.
COc1cc(/C=N\NC(=O)c2ccccc2F)ccc1Oc1ccc([N+](=O)[O-])cn1	-	-	-	-	-	9.6	-	-
Cc1nnsc1C(=O)NNc1ccc(C(C)(C)C)cc1	-	-	-	-	-	-	.	.
C[N+](C)(C)CCOC(N)=O	.	-	-	-	-	10.9	-	-
Cc1cnc(=O)[nH]c1SCc1cccc([N+](=O)[O-])c1	-	-	-	-	-	-	.	.
O=C(COc1ccccc1)N=C1SC2CS(=O)(=O)CC2N1Cc1ccccc1 (stereo not given)	-	-	-	-	-	-	.	.
CCOC(=O)c1ccc(NC(=O)c2nc[nH]c2C(=O)NC2CCN(C(=O)OC(C)(C)C)CC2)cc1	-	-	-	-	-	10.6	-	-
O=C(N1CCc2ccccc2C1)n1cc(C(O)(c2ccccc2)c2ccccc2)nn1	.	.	.	-	-	-	.	.
Cc1cc(C)n(-c2nc3ccccc3c(=O)n2OC2CCCCC2)n1	-	-	-	-	15	-	-	-
COc1cccc(CNc2nc(NCC3CC3)nc3ccsc23)c1OC	.	.	.	-	-	10.0	-	-
Cc1cc2nc(CCN(Cc3cccnc3)C(=S)Nc3ccccc3)[nH]c2cc1C	-	-	-	-	-	-	.	.
C/C(=N/Nc1nc(-c2ccccc2F)nc2ccccc12)c1ccccc1O	-	-	-	-	-	-	.	.
COc1ccc(N2CC(C(=O)N[C@@H](C)C(=O)NCc3ccccc3OC)CC2=O)cc1 (stereo not given in full)	-	-	-	-	-	9.8	-	-
N#C/C(=N\Nc1ccccc1Cl)C(=O)c1ccccc1	-	-	-	-	-	-	.	.
CCN1C(=O)c2ccccc2S(=O)c2ccc(C(=O)N3CCCCCC3)cc21 (stereo not given)	-	-	-	-	11	-	-	-
O=C1c2cc(S(=O)(=O)N(CCO)CCO)ccc2-c2ccc(S(=O)(=O)N(CCO)CCO)cc21	-	-	-	-	-	-	.	.
CCCCNC(=O)NC(C(=O)OC)C12CC3CC(CC(C3)C1)C2 (stereo not given)	-	-	-	-	-	13	-	-
O=C(C1CCC(CNS(=O)(=O)c2cccs2)CC1)N1CCCCC1 (stereo not given)	-	-	-	-	16	-	-	-
O=C(NCC(=O)N(c1ccccc1)C(C(=O)NC1CCCC1)c1cccnc1)c1ccco1 (stereo not given)	-	-	-	-	-	10	-	-
Cc1ccc(NC(=O)CSc2nnc(-c3cnccn3)n2C)cc1C	-	-	-	-	-	9.7	-	-
COc1cccc(C(O)c2ncc(-c3cccc(C(F)(F)F)c3)[nH]2)c1 (stereo not given)	.	.	.	-	-	-	.	.
SMILES	HIF act	Yeast superoxide	AHR act	HGIII-sPLA2 inh	PLC-beta3 inh	PLC-gamma1 inh	PLCg1 ctr	PLCb3 confirm
CC(=O)OCC1OC(n2ccc3ccccc32)C(OC(C)=O)C(OC(C)=O)C1OC(C)=O (stereo not given)	-	-	-	-	-	-	.	.
CCOC(=O)c1c(NC(=S)N2CCN(C)CC2)sc(C)c1-c1ccccc1	-	-	.	-	-	11	-	-
CCC(C)(C)NC(=O)C(c1ccc(OC)cc1)N(C(=O)CCC(=O)Nc1cc(C)on1)C1CC1 (stereo not given)	-	-	-	-	-	11	-	-
O=C(NCCCN1CCN(c2ccc(F)cc2)CC1)C1CCCN(c2ncnc3c2nc2n3CCCCC2)C1 (stereo not given)	-	-	-	-	-	-	.	.
O=c1[nH]c(-c2ccccn2)nc(C(F)(F)F)c1Br	-	-	-	-	-	10.6	-	-
COc1ccc(C[C@H]2CN3C(=NC[C@H]3Cc3ccccc3)N2CCNC(=O)c2ccc(C)c(Br)c2)cc1	-	-	-	.	.	.	.	.
CC(C)C[C@H]1CN([C@@H](Cc2ccccc2)CN2CCC[C@H]2CN2C(=O)C(=O)NC[C@@H]2Cc2ccc(O)cc2)C(=O)C(=O)N1CC1CCCCC1	.	.	.	-	-	-	.	.
COCCCN1C(=O)N(c2ccccc2)C(=O)C1CC(=O)Nc1ccccc1 (stereo not given)	-	-	-	-	-	-	.	.
COc1ccc(CNS(=O)(=O)CC2NCc3cc(OC)ccc32)cc1 (stereo not given)	.	.	.	-	-	-	.	.
COc1ccc(-c2noc(-c3ccc(Br)o3)n2)cc1OC	-	-	-	-	-	-	.	.
Cc1cccc(-c2cccc3c4c([nH]c23)[C@@H]2C[C@H]3[C@@H](CN2CC4)[C@H](C)ON3C)c1	.	.	.	-	-	-	.	.
NC(=O)C1CNc2ccccc2O1 (stereo not given)	-	-	-	-	-	11	-	-
O=C(CN1C(=O)CSc2ccc(C(F)(F)F)cc21)Nc1ccccc1	-	-	-	-	-	14	-	-
O=C(CNC(=O)c1ccccc1Cl)N/N=C/c1ccc2c(c1)OCO2	-	-	-	-	-	-	.	.
COc1ccccc1CN(C)C(=O)c1cc(-c2cc(OC)c(OC)c(OC)c2)nc2ccccc12	-	-	-	-	-	-	.	.
CC(=O)Nc1ccc(Nc2nc(-c3sc(NC(C)=O)nc3C)cs2)cc1	-	-	-	-	-	-	.	.
C=CCNC(=O)N1CCCC(C(=O)c2cccc(OC(C)C)c2)C1 (stereo not given)	-	-	-	-	-	11	-	-
CN(C)S(=O)(=O)c1ccc(C(=O)NCCSc2ccc(Br)cc2)cc1	-	-	-	-	-	10.4	-	-
Cc1nnc(SCC(=O)NC2CCCc3ccccc32)n1-c1ccccc1 (stereo not given)	-	-	-	-	-	11.1	-	-
CCCC[C@H](C(=O)N(CC)c1ccccc1)[C@@H](O)c1ccc(Cl)cc1	.	.	.	-	-	-	.	.
CC(C)(C)S(=O)(=O)/C(C#N)=C/c1cccn1S(=O)(=O)c1ccccc1	.	.	.	-	-	15.8	-	-
CC(C)=CCN1CCN(Cc2cc(CC(C)C)n[nH]2)CC1CCO (stereo not given)	-	-	-	-	-	9.6	-	-
COc1ccc(N2CCN(C(=O)CCc3ccc(S(=O)(=O)NCC(C)C)cc3)CC2)cc1	-	-	-	-	-	9.6	-	-
COc1cc(C(=O)NCC2(N(C)C)CCCCC2)ccc1OCc1ccccc1	-	-	-	-	-	13	-	-
CC(C)c1cc(C(=O)NCCc2cccs2)c(N)s1	.	.	.	-	-	-	.	.
Cc1cc(C(=O)N/N=C/c2ccc(-c3cccc(Cl)c3Cl)o2)n[nH]1	-	-	-	-	-	-	.	.
